Laboratory results published in PubChem BioAssay AID1159580 (chemical genetic matrix, 2015).
Among all 5,500 compounds or so, about 2,000 (36%) were called active. Roughly 18% stayed inconclusive and do not appear here. Cut-off read from the data, not from the text of the source: active = normalized growth mostly below about 0.91 (no sharp cut-off); inconclusive = no clear call, values can overlap the other calls; inactive = mostly above about 0.92. This is one part of the list.

Assay: chemical genetic growth profiling, strain panel (AID 1159580);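 note: tested at 20 µM; growth read once vehicle control cultures reached saturation at 30 °C; 1 = growth at the plate median or of vehicle wells; lower values mean less growth of the strain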
Conditions: growth OD
[1] = S. cerevisiae deletion strains, locus YJR075W, strain HOC1, stronger effect = lower value
[2] = S. cerevisiae deletion strains, locus YNL153C, strain GIM3, stronger effect = lower value
[3] = S. cerevisiae deletion strains, locus YPL055C, strain LGE1, stronger effect = lower value
[4] = S. cerevisiae deletion strains, locus YPL241C, strain CIN2, stronger effect = lower value
[5] = S. cerevisiae deletion strains, locus YDL101C, strain DUN1, stronger effect = lower value
[6] = S. cerevisiae deletion strains, locus YHR030C, strain SLT2, stronger effect = lower value

Measured: normalized growth

COCC(=O)O[C@]1(CCN(C)CCCc2nc3ccccc3[nH]2)CCc2cc(F)ccc2[C@@H]1C(C)C
inactive: S. cerevisiae deletion strains, locus YAL040C, strain CLN3, stronger effect = lower value 1 | S. cerevisiae deletion strains, locus YCL061C, strain MRC1 (second series), stronger effect = lower value 1 | S. cerevisiae deletion strains, locus YDR363W, strain ESC2, stronger effect = lower value 1 | S. cerevisiae deletion strains, locus YER002W, strain NOP16, stronger effect = lower value 1.02 | [1] 0.967 | [2] 0.941 | S. cerevisiae deletion strains, locus YNL175C, strain NOP13, stronger effect = lower value 1.03 | S. cerevisiae deletion strains, locus YNL197C, strain WHI3, stronger effect = lower value 1.04 | S. cerevisiae deletion strains, locus YNL224C, strain SQS1, stronger effect = lower value 1.03 | S. cerevisiae deletion strains, locus YOR083W, strain WHI5 (second series), stronger effect = lower value 1.03 | [3] 0.929 | [4] 0.985

O=C(O)CCNC(=S)Nc1cccc(C(F)(F)F)c1
inactive: S. cerevisiae deletion strains, locus YAL013W, strain DEP1, stronger effect = lower value 0.998 | S. cerevisiae deletion strains, locus YBR229C, strain ROT2, stronger effect = lower value 1.01 | S. cerevisiae deletion strains, locus YCL061C, strain MRC1, stronger effect = lower value 0.99 | [5] 1.01 | S. cerevisiae deletion strains, locus YDL134C, strain PPH21, stronger effect = lower value 0.983 | S. cerevisiae deletion strains, locus YDR150W, strain NUM1, stronger effect = lower value 1.03 | S. cerevisiae deletion strains, locus YEL061C, strain CIN8, stronger effect = lower value 1.02 | S. cerevisiae deletion strains, locus YGR078C, strain PAC10, stronger effect = lower value 1.01 | S. cerevisiae deletion strains, locus YGR229C, strain SMI1, stronger effect = lower value 0.982 | [6] 0.996 | S. cerevisiae deletion strains, locus YHR087W, strain rtc3, stronger effect = lower value 1.02 | S. cerevisiae deletion strains, locus YJR043C, strain POL32, stronger effect = lower value 0.987 | [1] 0.997 | S. cerevisiae deletion strains, locus YLR039C, strain RIC1, stronger effect = lower value 0.976 | S. cerevisiae deletion strains, locus YLR058C, strain SHM2 (second series), stronger effect = lower value 0.999 | S. cerevisiae deletion strains, locus YLR085C, strain ARP6, stronger effect = lower value 0.971 | S. cerevisiae deletion strains, locus YLR262C, strain YPT6, stronger effect = lower value 0.986 | S. cerevisiae deletion strains, locus YML094W, strain GIM5, stronger effect = lower value 1.11 | S. cerevisiae deletion strains, locus YMR219W, strain ESC1, stronger effect = lower value 1 | S. cerevisiae deletion strains, locus YMR263W, strain SAP30, stronger effect = lower value 0.984 | [2] 1.01 | S. cerevisiae deletion strains, locus YNL298W, strain CLA4 (second series), stronger effect = lower value 0.985 | S. cerevisiae deletion strains, locus YNL322C, strain KRE1, stronger effect = lower value 1.01 | S. cerevisiae deletion strains, locus YNR030W, strain Alg12, stronger effect = lower value 1.03 | [3] 1.04 | [4] 0.918 | S. cerevisiae deletion strains, locus YPR135W, strain CTF4, stronger effect = lower value 1.06 | S. cerevisiae strains, strain wild type, stronger effect = lower value 0.966

O=C(CCSc1cccs1)Nc1cccc(C(F)(F)F)c1
active: [6] 0.84 | S. cerevisiae deletion strains, locus YLR113W, strain HOG1, stronger effect = lower value 0.711 | S. cerevisiae deletion strains, locus YPL256C, strain CLN2, stronger effect = lower value 0.796
inactive: S. cerevisiae deletion strains, locus YAR019C, strain CDC15, stronger effect = lower value 0.936 | S. cerevisiae deletion strains, locus YBL105C, strain PKC1, stronger effect = lower value 0.922 | S. cerevisiae deletion strains, locus YBR135W, strain CKS1, stronger effect = lower value 0.929 | S. cerevisiae deletion strains, locus YBR136W, strain MEC1, stronger effect = lower value 0.911 | S. cerevisiae deletion strains, locus YBR160W, strain CDC28, stronger effect = lower value 0.926 | S. cerevisiae deletion strains, locus YDL017W, strain CDC7, stronger effect = lower value 0.922 | S. cerevisiae deletion strains, locus YDL028C, strain MPS1, stronger effect = lower value 0.93 | [5] 0.921 | S. cerevisiae deletion strains, locus YDL108W, strain KIN28, stronger effect = lower value 0.946 | S. cerevisiae deletion strains, locus YDL132W, strain cdc53, stronger effect = lower value 0.92 | S. cerevisiae deletion strains, locus YDL214C, strain PRR2, stronger effect = lower value 0.911 | S. cerevisiae deletion strains, locus YDR052C, strain DBF4, stronger effect = lower value 0.948 | S. cerevisiae deletion strains, locus YDR054C, strain cdc34, stronger effect = lower value 0.916 | S. cerevisiae deletion strains, locus YDR226W, strain ADK1, stronger effect = lower value 0.93 | S. cerevisiae deletion strains, locus YDR477W, strain SNF1, stronger effect = lower value 0.966 | S. cerevisiae deletion strains, locus YER123W, strain YCK3, stronger effect = lower value 0.915 | S. cerevisiae deletion strains, locus YER133W, strain GLC7, stronger effect = lower value 0.965 | S. cerevisiae deletion strains, locus YFL009W, strain cdc4, stronger effect = lower value 0.945 | S. cerevisiae deletion strains, locus YFL029C, strain CAK1, stronger effect = lower value 0.925 | S. cerevisiae deletion strains, locus YFR003C, strain YPI1, stronger effect = lower value 0.93 | S. cerevisiae deletion strains, locus YFR019W, strain FAB1, stronger effect = lower value 0.931 | S. cerevisiae deletion strains, locus YFR028C, strain CDC14, stronger effect = lower value 0.952 | S. cerevisiae deletion strains, locus YGR040W, strain KSS1, stronger effect = lower value 0.961 | S. cerevisiae deletion strains, locus YGR052W, strain FMP48, stronger effect = lower value 0.952 | S. cerevisiae deletion strains, locus YGR092W, strain DBF2, stronger effect = lower value 0.872 | S. cerevisiae deletion strains, locus YHR079C, strain IRE1, stronger effect = lower value 0.853 | S. cerevisiae deletion strains, locus YHR082C, strain KSP1, stronger effect = lower value 0.884 | S. cerevisiae deletion strains, locus YHR205W, strain SCH9, stronger effect = lower value 0.807 | S. cerevisiae deletion strains, locus YIL147C, strain SLN1, stronger effect = lower value 0.927 | S. cerevisiae deletion strains, locus YJL095W, strain BCK1, stronger effect = lower value 0.888 | S. cerevisiae deletion strains, locus YJL128C, strain PBS2, stronger effect = lower value 0.865 | S. cerevisiae deletion strains, locus YJL157C, strain FAR1, stronger effect = lower value 0.949 | S. cerevisiae deletion strains, locus YJR016C, strain ILV3, stronger effect = lower value 0.92 | S. cerevisiae deletion strains, locus YJR066W, strain TOR1 (second series), stronger effect = lower value 0.992 | S. cerevisiae deletion strains, locus YJR066W, strain TOR1, stronger effect = lower value 0.905 | S. cerevisiae deletion strains, locus YKL048C, strain ELM1, stronger effect = lower value 0.92 | S. cerevisiae deletion strains, locus YKL067W, strain YNK1, stronger effect = lower value 0.927 | S. cerevisiae deletion strains, locus YKL101W, strain HSL1, stronger effect = lower value 0.911 | S. cerevisiae deletion strains, locus YKL193C, strain SDS22, stronger effect = lower value 0.913 | S. cerevisiae deletion strains, locus YKL203C, strain TOR2, stronger effect = lower value 1.01 | S. cerevisiae deletion strains, locus YLR133W, strain CKI1, stronger effect = lower value 0.936 | S. cerevisiae deletion strains, locus YLR403W, strain SFP1, stronger effect = lower value 0.965 | S. cerevisiae deletion strains, locus YML070W, strain DAK1, stronger effect = lower value 0.891 | S. cerevisiae deletion strains, locus YMR001C, strain CDC5, stronger effect = lower value 0.924 | S. cerevisiae deletion strains, locus YMR205C, strain PFK2 (second series), stronger effect = lower value 0.913 | S. cerevisiae deletion strains, locus YMR277W, strain FCP1, stronger effect = lower value 0.919 | S. cerevisiae deletion strains, locus YNL006W, strain LST8, stronger effect = lower value 0.938 | S. cerevisiae deletion strains, locus YNL020C, strain ARK1, stronger effect = lower value 0.923 | S. cerevisiae deletion strains, locus YNL161W, strain CBK1, stronger effect = lower value 0.918 | S. cerevisiae deletion strains, locus YNL183C, strain NPR1, stronger effect = lower value 0.857 | S. cerevisiae deletion strains, locus YNL207W, strain RIO2, stronger effect = lower value 0.921 | S. cerevisiae deletion strains, locus YNL222W, strain SSU72, stronger effect = lower value 0.923 | S. cerevisiae deletion strains, locus YNL307C, strain MCK1 (second series), stronger effect = lower value 0.88 | S. cerevisiae deletion strains, locus YOL078W, strain AVO1, stronger effect = lower value 0.917 | S. cerevisiae deletion strains, locus YOL136C, strain PFK27, stronger effect = lower value 0.889 | S. cerevisiae deletion strains, locus YOR061W, strain CKA2, stronger effect = lower value 0.927 | S. cerevisiae deletion strains, locus YOR119C, strain RIO1, stronger effect = lower value 0.964 | S. cerevisiae deletion strains, locus YOR231W, strain MKK1, stronger effect = lower value 0.854 | S. cerevisiae deletion strains, locus YOR329C, strain SCD5, stronger effect = lower value 0.921 | S. cerevisiae deletion strains, locus YPL031C, strain PHO85, stronger effect = lower value 0.961 | S. cerevisiae deletion strains, locus YPL153C, strain RAD53, stronger effect = lower value 0.962 | S. cerevisiae deletion strains, locus YPL204W, strain HRR25, stronger effect = lower value 0.953 | S. cerevisiae deletion strains, locus YPL209C, strain IPL1, stronger effect = lower value 0.92 | S. cerevisiae deletion strains, locus YPR025C, strain CCL1, stronger effect = lower value 0.932 | S. cerevisiae deletion strains, locus YPR106W, strain ISR1, stronger effect = lower value 0.918 | S. cerevisiae deletion strains, locus YPR111W, strain DBF20, stronger effect = lower value 0.901 | S. cerevisiae deletion strains, strain NNK1, stronger effect = lower value 0.888 | S. cerevisiae deletion strains, strain TSCII, stronger effect = lower value 0.921
